Results published in PubChem BioAssay AID1345085 (National Center for Advancing Translational Sciences (NCATS), 2018).
Inconclusive results are not listed. Active and inactive are the calls of the source. The call rests on the fitted dose curve; in most records, active means well fitted cell-killing curve with a large enough effect; inconclusive means small, poorly fitted or top-dose-only effect, or effect the other way; inactive means no such curve, though single readings can be large or run the other way.

Test system: HeLa
Assay: Confirmatory qHTS for gynecologic anti-cancer compounds from libraries of approved drugs and bioactive compounds; further: nearly all actives have a fitted effect of over 55% in size
Conditions: gynecologic cancer cell panel viability, ATPlite luminescence, 48 h; series mostly up to 57.6 µM
Procedure, shortened: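 ATPlite luminescence read-out of cell viability; IC50 from 11-point 1:3 titrations, 57.5 uM to 0.977 nM, 48 h compound exposure at 37 C, 5% CO2. Cells seeded at 1,000/well 16 h before dosing.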
Potency means the concentration at half of the fitted maximal effect.

Compound | Potency
CNC(=O)c1ccccc1Sc1ccc2c(/C=C/c3ccccn3)n[nH]c2c1 | 3.06 µM (active)
Cc1nc(Nc2n[nH]c3c2CN(C(=O)NC(CN(C)C)c2ccccc2)C3(C)C)c2sccc2n1 (centres undefined) | 3.06 µM (active)
CCn1c(-c2nonc2N)nc2c(C#CC(C)(C)O)ncc(OCC3CCCNC3)c21 (centres undefined) | 21.7 µM (active)
CCC1C(=O)N(C)c2cnc(Nc3ccc(C(=O)NC4CCN(C)CC4)cc3OC)nc2N1C1CCCC1 (centres undefined) | 0.0049 µM (active)
